# Source: PubChem BioAssay
# Shown are actives, neighbours in structure and some others; about 10% of the full set was active somewhere.
# Six1-Eya2 blk: inhibitors of human Six1/Eya2 interaction | Q15475+O00167 | AlphaScreen GST-Six1/His-Eya2 binding, biochemical; hits give low values | activity change, % (concentration not given with the values) | 0.56% of 360,000 active; in the data active = activity change below about -65%; inconclusive = mostly about -30% to -63%; note: % is set by controls: 0 for no effect and ±100 for the full control effect
#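 GST-Six1 + His-Eya2 (5X stock: 250/500 nM); Tris pH 8.0, 300 mM NaCl, 0.05% BSA, 0.02% Tween 20; GSH donor/Ni acceptor beads; 1 h 37 °C dark; AlphaScreen readout.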
# HP1b binding inh: blocks HP1-beta chromodomain binding to methylated histone tails. P83916. AlphaScreen HP1-beta / biotin-H3K9me3 peptide binding. Potency, µM (titrated, usually from 114 µM), inactives show at the top dose activity change, negative = inhibition, actives largely listed as inhibitors. 0.56% of 390,000 active; note: potency is the fitted concentration of half-maximal effect; nearly all actives have a fitted effect of over 70% in size
# Target sequence (P83916 whole entry, looked up): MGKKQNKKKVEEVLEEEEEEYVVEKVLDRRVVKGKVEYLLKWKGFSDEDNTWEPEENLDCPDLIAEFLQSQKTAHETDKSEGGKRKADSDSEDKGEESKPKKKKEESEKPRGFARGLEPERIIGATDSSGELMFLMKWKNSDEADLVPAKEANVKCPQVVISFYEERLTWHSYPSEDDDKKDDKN
#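 Compound inhibition of the preformed complex between 50 nM HP1-beta and 50 nM biotinylated H3K9me3 peptide was read by AlphaScreen. Buffer was PBS pH 7.4 with 0.01% Tween-20. Incubations ran 30 min at room temperature, with 10 ug/mL donor/acceptor beads.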
# BAZ2B inh: blocks human BAZ2B; Q9UIF8; AlphaScreen BAZ2B-H3K14Ac peptide displacement; Potency, µM (doses to about 114 µM), for the others: at the top dose activity change, negative = inhibition, most hits filed as inhibitors; 4.4% of 360,000 active; AID 504333; note: potency is the fitted concentration of half-maximal effect; % is set by controls: 0 for no effect and ±100 for the full control effect; nearly all actives have a fitted effect of over 60% in size
#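 Complex of BAZ2B and biotin-H3K14Ac (50 nM apiece) forms over 30 min at RT, then faces library compounds up to 110 uM for another 30 min; AlphaScreen beads added, 20 min dark incubation, luminescence read.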
# CtBP-E1A blk: blocks the CtBP interaction with E1A; AlphaScreen GST-E1A/His-CtBP binding, 1536-well; hits give low values; activity change, % (no concentration beside the values); 0.49% of 340,000 active; in the data active = activity change below about -65%; inconclusive = mostly about -30% to -63%; note: % is set by controls: 0 for no effect and ±100 for the full control effect
#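 Steps: dispense buffer (Tris pH 8.0, NaCl 300 mM, TCEP 1 mM, BSA, Tween 20); add 5X protein mix (GST-E1A, His-CtBP, 125 nM each); pin 23 nL compound; 2 h at 37 °C, dark; add 5X beads (50 ug/mL); 1 h; read.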
# G9a inh: G9a (human) methyltransferase inhibition | Q96KQ7 | Potency, µM (top dose mostly 102 µM), inactives show at the top dose activity, negative = inhibition, actives largely listed as inhibitors | 8.8% of 350,000 active | AID 504332 | G9a H3K9 monomethylation, AlphaScreen, 2 h; note: potency is the fitted concentration of half-maximal effect; % is set by controls: 0 for no effect and ±100 for the full control effect; nearly all actives have a fitted effect of over 75% in size
# Target sequence (Q96KQ7 913-1193 limits assumed): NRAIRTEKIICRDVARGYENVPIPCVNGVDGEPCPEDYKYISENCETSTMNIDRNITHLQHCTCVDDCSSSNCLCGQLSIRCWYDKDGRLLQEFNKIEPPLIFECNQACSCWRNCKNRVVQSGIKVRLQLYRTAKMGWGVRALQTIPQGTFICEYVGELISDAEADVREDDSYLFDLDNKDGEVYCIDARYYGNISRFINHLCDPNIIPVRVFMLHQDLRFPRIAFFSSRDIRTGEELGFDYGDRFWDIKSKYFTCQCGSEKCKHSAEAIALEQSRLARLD
#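 Readings reflect AlphaScreen signal from monomethyl-H3K9 antibody detection. HMT at 20 nM; substrate b-H3K9 500 nM; cofactor SAM 20 uM; 2 h RT reaction; compounds tested as titrations in qHTS with 15 min preincubation.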
# JMJD2A Tudor: blocks the human JMJD2A Tudor domain; 4.4% of 390,000 active; Potency, µM (titrated, usually from 114 µM), inactives show top-dose activity change, negative = inhibition, actives largely listed as inhibitors; O75164; AlphaScreen JMJD2A-Tudor / H3K4me3 peptide binding; note: potency is the fitted concentration of half-maximal effect; % is set by controls: 0 for no effect and ±100 for the full control effect; nearly all actives have a fitted effect of over 50% in size
# The depositor's hits bear a star; ? = inconclusive; / = not tested or not shown; ! = a repeat was not active; [ ] = dose if it differs, or a comment. Unless noted, calls come from the whole dose curve; as a rule, active = well fitted inhibition curve with a large enough effect; inconclusive = small, poorly fitted or top-dose-only effect; inactive = no such curve, though single readings can be large or run the other way.
SMILES,Six1-Eya2 blk,HP1b binding inh,BAZ2B inh,CtBP-E1A blk,G9a inh,JMJD2A Tudor
CCN(Cc1ccccc1)C(=O)c1sc2nc3n(c(=O)c2c1C)CCCC3,/,19%,-14%,/,?,-35%
Cc1cc(C)n(-c2ccc(Oc3ccccc3)c(S(=O)(=O)O)c2)n1,12,3%,-34%,5,?,89µM*
O=S(=O)(c1cccs1)N1CCN(c2ccccc2)CC1,0,2%,0%,3,12%,-7%
S=C(NCCc1ccccc1)NCCN1CCOCC1,-4,50%,-8%,8,-5%,-8%
O=C(CNc1ccc2c(c1)OCO2)N/N=C\c1ccccc1Cl,-18,?,50µM*,-24,?,?
CCOC(=O)c1c(C)[nH]c(C)c1C(=O)COC(=O)c1ccccc1O,-15,7%,-34%,-1,50µM*,-21%
N=C1/C(=C\c2ccc(Br)o2)C(=O)N=C2SC(CC(=O)N3CCOCC3)=NN12,-10,23%,50µM*,-15,13%[12.7 µM],89µM*
Cc1cccc(-c2nc3c(c(SCC(=O)N4CCOCC4)n2)Cc2c(CO)cnc(C)c2O3)c1,-15,37%,?,-23,45µM*,?
COc1ccc(-c2[nH]ncc2N=Nc2cc(C)cc(C)c2)cc1,-19,-17%,?,/,?,-20%[11.4 µM]
CCOc1ccccc1CN1CCc2nc(Nc3ccc4c(c3)OCCO4)ncc2C1,/,?,40µM*,/,?,56µM*
O=C(CS(=O)(=O)c1ccccc1)Nc1ncc([N+](=O)[O-])s1,6,11%,-14%,-17,?,-4%
CC1(C)CC(=O)C(CC2CCCCC2=O)C(=O)C1 (configuration not stated),-10,36%,1%,-3,31%[59 µM],-20%
COc1ccc(S(=O)(=O)CCC(=O)Nc2ccc(OC)cc2OC)cc1,0,23%,-14%,-5,10µM*,-9%
COc1ccc(C(=O)NC(=S)Nc2ccc(Cl)c(C(=O)O)c2)cc1,7,?,-1%,-2,50µM*,-6%
O=C1OC(NC(=O)c2ccccc2)C(n2cc(CO)nn2)=C1Cl (configuration not stated),?,?,?,-17,?,89µM*
COc1ccc(C(=O)N(Cc2ccco2)Cc2cccs2)c(OC)c1,/,12%,/,/,/,-31%
Cn1c2ccc(CC(=O)O)cc2c2cc(CC(=O)O)ccc21,-1,27%,?,13,50µM*,-12%
CCC(C)NC(=O)CSc1nc2n[nH]c(C)c2c(=N)n1-c1ccc(OC)cc1 (configuration not stated),-74*,35%,43%,-85*,17%[2.33 µM],6%
COc1ccc(OC)c(/C=N/n2c(-c3n[nH]c4c3CCC4)n[nH]c2=S)c1,-21,8%,-6%,4,/,6.3µM*
CN1CCN(CCC(=O)Nc2cccc(Br)c2)CC1,-3,20%,-30%,3,56µM*,-9%
CCOC(=O)C1CCN(C(=O)C2CCN(S(=O)(=O)c3c(C)noc3/C=C/c3ccc(C)cc3)CC2)CC1,/,19%[57 µM],-13%,/,-4%[59 µM],-27%
CCS(=O)(=O)c1ccc2c(c1)N(S(=O)(=O)c1ccc(C)cc1)CC(C(=O)O)O2 (configuration not stated),-5,52%,89µM*,-1,?,-7%
Oc1ccc(Br)cc1/C=N/Nc1nc(N2CCCCC2)nc(N2CCOCC2)n1,6,37%,-13%,13,15%,-13%
Nc1nn(-c2ccccc2)c(N)c1N=Nc1ccccc1F,?,-33%,35µM*,-4,?,?
CSCCC(NC(=O)c1ccc(Cl)cc1)C(=O)OCC(=O)NCc1ccco1 (configuration not stated),-11,16%,-29%,3,?,-7%
SMILES,Six1-Eya2 blk,HP1b binding inh,BAZ2B inh,CtBP-E1A blk,G9a inh,JMJD2A Tudor
O=C(/C=C/c1ccc(Cl)cc1)Nc1ccc(N2CCCCC2)cc1,3,25%,-3%,2,-12%,-13%
COc1ccc(OCCC(=O)NCCN2CCOCC2)cc1,4,24%,-13%,13,56µM*,-18%
CCOC(=O)C1=C(C)c2ccccc2N(C(=O)OC)C1(C)C(=O)OCC (configuration not stated),-17,51%,/,-11,26%,-2%
Nc1cc(Br)c(N)c(Br)c1,-3,-4%,-32%,-1,50µM*,-15%
O=C(N/N=C\c1cc(Br)ccc1O)c1ccc(S(=O)(=O)N2CCCCC2)cc1,-20,51%,-8%,-19,55%[59 µM],?
CCOC(=O)CN1NC2(CCC(C(C)(C)C)CC2)NC1=S (configuration not stated),5,32%,?,-3,14%[12.7 µM],40µM*
COc1cccc(CNC(=O)c2nn(-c3ccccc3Cl)nc2CO)c1,/,19%,5%,/,-4%[59 µM],-22%
O=C(CSc1nc2ccccc2nc1Cc1ccccc1)Nc1ccc2c(c1)OCO2,/,17%[57 µM],4%,/,1%[59 µM],-12%
Fc1cccc(/C=N/Nc2nncc3ccccc23)c1,-18,17%,-34%,/,11%,20µM*
O=c1cc(CSc2nnc(Nc3ccccc3F)s2)nc2sccn12,-1,8%,-23%,2,?,-13%
CN(Cc1ccccc1)C(=O)C(=O)c1c[nH]c2ccccc12,4,/,/,2,/,/
CCC(NC(C)C)C(O)c1ccc(O)c(O)c1 (configuration not stated),6,7%,?,6,27µM*!,?
COc1ccc(N2CC(NC(=O)C3CCCCC3)CC2=O)cc1OC (configuration not stated),/,11%,-2%,/,?,-6%
CCOc1ccc(C(c2c(O)cc(C)n(CCOC)c2=O)N2CCN(c3ccccc3F)CC2)cc1 (configuration not stated),/,18%[57 µM],-1%,/,?,-29%
CC(C)OC(=O)c1c(NC(=O)C2c3ccccc3Oc3ccccc32)sc2c1CCCC2,/,25%,-1%,/,2%[59 µM],-6%
CCOc1ccccc1NC(=O)c1ccc(S(=O)(=O)N2CCOCC2)cc1,-3,40%,2%,4,0%,-5%
CC1CCC(N2CCN(S(C)(=O)=O)CC2)CC1 (configuration not stated),3,45µM*,32µM*,-5,?,3.2µM*
O=C(COC(=O)c1ccco1)Nc1ccc(N2CCOCC2)cc1,9,10%,17%,-14,22µM*,-14%
